# Bioassay records: PubChem, The Scripps Research Institute Molecular Screening Center
# Rows were chosen to be rich in hits. Some 3.4% of all compounds tested hit in one or more screens of this group.
# FBW7 act: FBW7 E3 ligase activators, primary screen, biochemical, AlphaScreen, human; AlphaScreen FBW7–phospho-cyclin E peptide binding, activator screen; normalized activity (activation), % at 26.1 µM; actives 0.13% (n = 650,000); AID 1259310, 2017; in the data active = normalized activity above about 1.9%;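 note: purified mutant Fbw7 with reduced substrate affinity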
# MITF primary: MITF inhibitors, primary screen, biochemical, AlphaScreen, human; Microphthalmia-associated transcription factor (Homo sapiens), O75030; AlphaScreen MITF homodimerization, bead proximity signal; inhibition, % at 2.6 µM; actives 0.91% (n = 650,000); AID 1259374, 2018; in the data active = inhibition above about 50%;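 note: 0% = vehicle wells with protein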
# Target sequence (O75030 whole entry, looked up): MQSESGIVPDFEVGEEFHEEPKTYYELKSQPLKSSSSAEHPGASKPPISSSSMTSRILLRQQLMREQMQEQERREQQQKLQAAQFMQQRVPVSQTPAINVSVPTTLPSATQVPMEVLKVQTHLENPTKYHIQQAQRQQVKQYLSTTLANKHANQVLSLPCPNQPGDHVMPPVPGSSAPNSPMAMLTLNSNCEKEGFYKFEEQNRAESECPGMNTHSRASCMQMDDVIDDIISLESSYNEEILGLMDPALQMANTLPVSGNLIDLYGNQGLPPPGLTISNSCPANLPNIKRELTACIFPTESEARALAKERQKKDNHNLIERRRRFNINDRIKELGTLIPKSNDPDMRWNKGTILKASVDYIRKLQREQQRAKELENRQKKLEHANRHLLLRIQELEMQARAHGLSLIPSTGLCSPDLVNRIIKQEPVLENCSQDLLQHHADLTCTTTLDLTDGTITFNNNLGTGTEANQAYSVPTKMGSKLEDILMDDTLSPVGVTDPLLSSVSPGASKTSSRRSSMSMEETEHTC
# TEAD-YAP block: TEAD-YAP interaction inhibition, primary screen, TEAD-YAP interaction inhibitor project, luminescence, HEK-TIYL cells; TEAD-Gal4/YAP UAS-luciferase luminescence; inhibition, % at 9.12 µM; actives 1.4% (n = 640,000); in the data active = inhibition above about 32%;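 note: 0% = median of test compound wells and 100% = reference inhibitor wells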
# GPR151 ag: activators of human GPR151, primary screen, cell-based, PathHunter beta-arrestin, luminescence; G-protein coupled receptor 151 (Homo sapiens), Q8TDV0; PathHunter beta-arrestin GPR151 cells; activation, % at 11.2 µM; actives 1% (n = 650,000); AID 1508602, 2020; in the data active = activation above about 4.9%;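 note: 0% = median of compound wells and 100% = cells with positive control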
# GPR151 conf act: GPR151 activators, triplicate retest, confirmation, cell-based, PathHunter beta-arrestin, luminescence; shares compounds with GPR151 ag; GPR151 PathHunter beta-arrestin cells, 90 min; % of EA-reagent control over plate median; activation, % at 11.2 µM; 6,700 tested, under 10 active;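 active = mean percent activation across replicates above the confirmation screen cutoff of 4.91%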
# GPR119 counter: GPR119 activators in beta-arrestin cells, counter-screen for GPR151 activator project, cell-based, PathHunter beta-arrestin, luminescence, triplicate; 90 min; 0 = compound-well median, 100 = enzyme-acceptor control; AID 1508611, 2020; actives 0.3% (n = 6,700); shares compounds with GPR151 ag; activation, % at 11.2 µM;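 active = mean percent activation in the counterscreen above 29.09%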;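 note: counterscreen on off-target GPR119 to flag nonselective hits from the GPR151 activator screen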
# Starred values were filed as active, the others as inactive; nt = not tested or not shown; ! = a repeat was not active.
SMILES,FBW7 act,MITF primary,TEAD-YAP block,GPR151 ag,GPR151 conf act,GPR119 counter
COC(=O)c1ccc(/C=C/C(=O)c2ccc3c(c2)OCCO3)cc1,0,-11,-53,-1,nt,nt
CCSC(=N)N,0,-5,12,7.1*!,0,4
C/C(N)=C(/C#N)C(=O)COC(=O)c1ccc(COc2ccc3c(C)cc(=O)oc3c2)cc1,0,7,6,5.3*,0,0
Cc1nc(N/N=C/c2ccc(O)cc2O)cc(-c2ccccc2)n1,0,7,10,0,nt,nt
O=C1NC(CC(=O)N2CCC(C(=O)c3nc4ccccc4s3)CC2)c2ccccc21 (centres undefined),1,9,6,5.1*,-1,-7
Cc1ccc(-c2cccc(CN3CCN(C)C(CCO)C3)c2)o1 (centres undefined),0,6,0,8.8*,-1,-7
CCN1/C(=C/C(=C/c2sc3ccc(Cl)cc3[n+]2CC)C2CC2)Sc2ccc(Cl)cc21,0,37,30,-2,nt,nt
C=CCOC(=O)C1=C(C)N2CCSC2=C(C#N)C1c1ccco1 (centres undefined),0,6,-12,5.1*,2,7
Cc1ccc(Nc2ccc(NC(=O)Cc3ccccc3)cc2)nn1,0,5,8,1,nt,nt
O=C1CC(C(=O)N2CCC3(CC2)CC3C(=O)NCCC2=CCCCC2)c2ccccc21 (centres undefined),0,-4,-5,5.5*,0,6
O=S(=O)(CCN1CCc2nc(-c3cccnc3)nc(N3CCCC3)c2C1)c1ccccc1,0,5,11,8.4*,-1,-16
CCN1CCN(CCCOc2ccccc2F)CC1,0,33,1,0,nt,nt
Cn1c(=O)c2c(nc(Cl)n2Cc2ccc(Cl)cc2)n(C)c1=O,0,7,-7,10*,0,3
Cn1c(SCC#N)nnc1-c1ccccc1O,0,-5,-2,1,nt,nt
COc1ccc(C(=O)N2CCN(Cc3ccc(Br)cc3)CC2)cc1,0,44,31,1,nt,nt
CN(C)c1ncnc2c1C(c1ccc([N+](=O)[O-])cc1)c1c(ncnc1N(C)C)O2,0,8,-7,6.2*,0,-6
N#CCOc1ccc(-c2ccccc2)cc1,1,-10,29,-1,nt,nt
O=C(CCl)Nc1ccc(S(=O)(=O)OCC(F)(F)C(F)F)cc1,0,-17,15,-1,nt,nt
Cc1ccc(-c2csc3nnc(SCC(=O)N4CCOCC4)n23)cc1,1,8,0,5.0*,1,-1
O=C1CCCN1CCCNc1nc(Nc2ccc(N3CCOCC3)cc2)nc2c1ncn2CCN1CCCC1=O,0,-3,-2,11*,0,-5
Cc1ccccc1N(CC(=O)N1CCOCC1)S(=O)(=O)c1ccc(Cl)cc1,0,-6,4,14*,1,3
CCCCNC(=O)C1Cc2ccccc2CN1S(=O)(=O)c1cccs1 (centres undefined),0,-1,11,5.7*,0,-5
COc1ccc(CCNC(=O)c2cccc(Nc3nc4ccccc4n3C)n2)cc1,0,39,12,7.8*,-1,-16
Cc1ccc(-n2c(C)c3c(C)nnc(C)c3c2C)cc1N,0,-4,-5,5.3*,1,-3
CC(C)c1ccc2nc3sc(C(=O)NCC4CCCO4)c(N)c3cc2c1 (centres undefined),0,13,2,0,nt,nt
SMILES,FBW7 act,MITF primary,TEAD-YAP block,GPR151 ag,GPR151 conf act,GPR119 counter
CCOC(=O)c1ccccc1NC(=O)CC(C)CC(=O)O (centres undefined),0,5,-6,5.9*,1,5
O=C(c1c(F)cccc1F)N1CCN(S(=O)(=O)c2ccc(Br)cc2)CC1,0,5,-14,6.1*,0,13
O=C(CN1CCCCC1)Nc1ccc2c(c1)OCCO2,0,38,-66,0,nt,nt
COc1ccc(COCC(O)CNCCOCCO)cc1OC (centres undefined),0,5,-4,0,nt,nt
COc1cc2nc(CN(C)Cc3cc(C)no3)nc(N)c2cc1OC,0,17,-31,3,nt,nt
O=C(NCc1ccc2c(c1)OCO2)c1ccc(Br)s1,0,2,-2,6.2*,0,4
COc1ccc2nc(C)cc(Nc3ccccc3OC)c2c1,1,19,17,-1,nt,nt
Cc1ccc(CCC(=O)Nc2ccc([N+](=O)[O-])cc2Cl)o1,0,5,4,5.2*,-1,-8
COC(=O)c1ccccc1NC(=O)C(=O)NC1CCC(C)CC1 (centres undefined),0,-7,2,-1,nt,nt
CCCCC(C(=O)Nc1cccc(C)c1)N1C(=O)c2cc(Cl)c(Cl)cc2C1=O (centres undefined),0,22,-2,8.3*,1,12
Cc1cc(=O)oc2c1c(C)nn2-c1ccc(F)c(Cl)c1,0,15,1,-1,nt,nt
Cc1ccc(OCCCN2CCN(C)CC2)c(C(C)(C)C)c1,0,31,-1,1,nt,nt
COc1ccc(CCn2c(C)cc(C(=O)CSc3nnc(C)s3)c2C)cc1,0,-2,4,0,nt,nt
Nc1c(C(=O)Nc2ccc(Br)cc2)sc2nc3c(cc12)C(=O)CCC3,0,-8,-5,1,nt,nt
COc1ccc(/C=N/NC(=S)Nc2cccc(C(=O)O)c2)c(OC)c1,0,-4,4,-2,nt,nt
Cc1ccc(NC(=O)c2ccccc2NC(=O)c2ccc(S(=O)(=O)N3CCc4ccccc43)cc2)c(C(=O)c2ccccc2)c1,0,-4,1,8.7*,0,12
COc1ccc(C2CC(c3ccccc3)=NN2C(=O)CSc2cccc[n+]2[O-])cc1 (centres undefined),0,-1,5,5.0*,0,3
CCOc1ccc(NC(=O)CNC(=O)c2ccc(C(C)(C)C)cc2)cc1,0,8,8,9.1*,0,-9
COc1cc2cc(C#N)c(SCC(=O)N3CCOCC3)nc2cc1OC,0,-7,-3,2,nt,nt
O=C(NCCc1ccc(O)cc1)c1cnc(-c2ccc(N3CCOCC3)nc2)s1,0,-2,0,5.1*,-1,-4
Cc1ccccc1NC(=O)c1cccc(NC(=O)CCC(=O)OCC(=O)c2ccc([N+](=O)[O-])cc2)c1,0,-13,5,1,nt,nt
NC(=O)/C(=C\c1ccco1)NC(=O)c1ccccc1Br,0,11,0,6.6*,2,3
